# Screening results from PubChem.
# Rows were chosen to be rich in hits. Some 21% of all compounds tested hit in one or more screens of this group.
# Pf growth 48h – Primary qHTS for delayed death inhibitors of the malarial parasite plastid, 48 hour incubation | 5.9% of 310,000 active | Potency, µM (highest dose often 28.7 µM), for inactives: at the top dose activity change, negative = inhibition, actives largely listed as inhibitors | P. falciparum luciferase growth in erythrocytes, 48 h; also: potency is read from the fitted curve at half-maximal effect; % is scaled to controls: 0 for no effect and ±100 for the full control effect
#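 Compounds are pin-transferred into medium, infected erythrocytes (2% hematocrit, 0.1% parasitemia final) are added, and plates sit one parasite generation at 37 C in 5% CO2. Detection reagent is then added and luminescence measured.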
# Pf growth 96h – Primary qHTS for delayed death inhibitors of the malarial parasite plastid, 96 hour incubation | AID 504834, 2011 | 6.9% of 320,000 active | P. falciparum luciferase reporter growth, 96 h | Potency, µM (series often up to 28.7 µM), for the others: at the top dose activity change, negative = inhibition, hits mostly inhibitors; also: potency is read from the fitted curve at half-maximal effect; % is scaled to controls: 0 for no effect and ±100 for the full control effect
#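 Two parasite generations (96 h, 37 C, 5% CO2) of compound exposure in infected erythrocytes (0.05% parasitemia, 2% hematocrit). Luciferase-reporter P. falciparum; decreased luminescence indicates inhibited growth, aimed at apicoplast-acting delayed death.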
# CHX counter – Cycloheximide Counterscreen for Small Molecule Inhibitors of Shiga Toxin | max response, % | cell reporter, cycloheximide protein synthesis inhibition counterscreen | 12% of 300,000 active; in the data active = max response mostly above about 13%, no sharp cut-off; inactive = mostly below about 14%; also: read at 38.3 µM for the half of the compounds with a filed dose; 0% is about no effect
# AMA1 RON2 block – qHTS for Inhibitors of AMA1-RON; Towards Development of Antimalarial Drug Lead: Primary Screen | Plasmodium falciparum AMA1 (3D7) - RON2 peptide interaction | AlphaScreen AMA1-biotinylated RON2 peptide binding | Potency, µM (titrated, usually from 58.2 µM), without a hit: at the top dose activity change, negative = inhibition, usual class: inhibitors | 0.2% of 360,000 active | AID 720542, 2013;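 also: potency is read from the fitted curve at half-maximal effect; 0% = vehicle wells and -100% = peptide control; nearly all actives have a fitted effect of over 45% in size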
#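 AMA1 (3D7) with his tag at 25 nM final met compounds first, then biotinylated RON2 peptide at 25 nM; detection used donor plus acceptor beads, 10 µg/mL apiece, read by AlphaScreen after 30 min at room temperature.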
# HCV inh – qHTS Assay for Inhibitors of Hepatitis C Virus (HCV); Huh7.5.1 HCVcc-Cre infection, luciferase reporter, 44 h; Potency, µM (series often up to 41.8 µM), inactives show at the top dose activity change, negative = inhibition, actives largely listed as inhibitors; 3.4% of 340,000 active; AID 651820, 2012; also: potency is read from the fitted curve at half-maximal effect; % is scaled to controls: 0 for no effect and ±100 for the full control effect
#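 Compounds are dispensed onto cells plated 4 h earlier at 1,000 per well, with HCVcc-Cre virus (about 0.5 moi) added next. Following 44 h of culture, luminescent signal is measured for 15 sec after 15 min with substrate at room temperature.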
# Shiga toxin inh – A qHTS for Small Molecule Inhibitors of Shiga Toxin. Vero cells, Shiga toxin protein synthesis inhibition reporter. inhibition, % at 38.7 µM. 9.2% of 290,000 active; in the data active = inhibition mostly above about 28%, no sharp cut-off; inactive = mostly below about 43%; also: 0% is about no effect
# The depositor's hits bear a star; i = inactive; ? = inconclusive; / = no result shown; + = active, no number; [ ] = dose if it differs, or a comment. Unless noted, calls follow the shape of the dose curve; as a rule, active = well fitted curve in the direction sought with a large enough effect; inconclusive = small, poorly fitted or top-dose-only effect, or another doubt; inactive = no such curve, though single readings can be large; an effect the other way counts as inactive or inconclusive.
SMILES,Pf growth 48h,Pf growth 96h,CHX counter,AMA1 RON2 block,HCV inh,Shiga toxin inh
COc1ccc(OC)c(NC(=O)CSc2nc3ccccc3c(=O)n2CCNC(C)=O)c1,?,-6.8%,-0.7,-3.6%,-13.5%,-0.8
CCc1ccc(CNC(=O)C2CCC(=O)N2C2CCCCC2)cc1 (centres undefined),/,27.4%,-3.4,-15.9%,16.1%,-16.5
COc1ccc(C(=O)N(C)C2CCCN(Cc3ccccc3F)C2)cc1C (centres undefined),?,5.22µM*,-2.1,5.1%,?,1.3
CCCCN(C(=O)c1ccc(N(C)S(=O)(=O)c2ccc(C)cc2)cc1)c1c(N)n(CC(C)C)c(=O)[nH]c1=O,/,/,/,-0.6%,14.9%,/
COc1ccc(NC(=S)Nc2cnc3ccccc3c2)c(OC)c1,-7.5%,?,14.5,-2.3%,10.2%,-4.3
CCCCN1C(=O)/C(=C/C=C2\Oc3ccccc3N2CC)SC1=S,-18.0%,28.6%,-6.4,-1.8%,-1.7%,9.8
COc1ccc(C(=O)CN2C(=O)c3ccccc3S2(=O)=O)cc1Br,-19.7%,?,6.4,5.2%,-0.2%,10.8
O=C(Nc1ccc2c(c1)OCO2)C1CC(c2ccccc2O)=NO1 (centres undefined),72.7%,?,+,84.8%,0.6%,103.2
O=C(O)CCS(=O)(=O)c1cc(Br)cc2c1N(C(=O)C1CC1)CC2,?,?,0.4,?,26.4%,31.1
COc1cccc(C2CC(c3cccs3)=NN2C(=S)Nc2ccccc2)c1OC (centres undefined),?,41.2%,-1.3,0.0%,?,2.7
CC(C)CCOc1ccc(C(=O)NN2C(=O)NC3(CCCCC3)C2=O)cc1,3.2%,12.2%,/,1.0%,0.8%,/
OCCN1CCN(Cc2cccc(Oc3ccc(Cl)cc3)c2)CC1,?,-9.9%,0.6,-3.5%,11.2µM*,18.2
COc1cc(C(C)=O)ccc1OCC(=O)NCC(c1ccc(F)cc1)N1CCOCC1 (centres undefined),/,/,/,1.3%,1.9%,/
O=C(C[n+]1cc(-c2ccc(Cl)c(Cl)c2)n2c1CCC2)N1c2ccccc2Sc2ccccc21,2.62µM*,?,8.4,2.3%,7.9%,-1.6
S=c1[nH]nc(-c2cc3c(s2)-c2ccccc2CC3)o1,36.1%,33.6%,30.1*,12.4%,8.6%,56.3*
O=C(O)/C=C/c1cnn(-c2ccccc2)c1,191.5%,381.0%,20.6*,11.3%,13.0%,26.4
CC(C)C(O)(c1ccccc1)C(CN1CCOCC1)c1ccccc1 (centres undefined),?,12.0%,-2.8,-2.8%,-19.9%,-4.4
Cc1ccc(NC(=O)CN2C(=O)c3ccccc3S2(=O)=O)cc1C,15.8%,-5.7%,11.5*,19.3%,11.9%,10.9
O=C(NC(NC(=O)c1ccccc1)C(=O)c1ccccc1)c1ccccc1,-18.5%,2.33µM*,-7.5,-2.4%,-2.9%,11.5
Cc1noc(C)c1COC(=O)c1ccc2c(c1)OCCO2,?,-15.5%,-1.9,0.0%,-0.6%,23.0
Cc1ccc(NC(=O)CSc2nnc(C3CC3)n2C)cc1S(=O)(=O)N1CCCCC1,13.1µM*,?,/,5.1%,?,/
CSc1ccc(S(=O)(=O)N2CCC(C(=O)Nc3ccc(C(N)=O)cc3)CC2)cc1,25.4%,4.65µM*,-3.5,0.0%,13.1%,-3.2
COc1cccc2[nH]c3c(N4CCc5ccccc5C4)ncnc3c12,?,?,13.6,-11.2%,11.2µM*,27.6
COc1ccccc1C(=O)NC(=O)COC(=O)Cn1cnc2c1c(=O)n(C)c(=O)n2C,8.7%,15.5%,/,-8.4%,16.4%,/
Cc1ccc(CNC(=O)c2cc3c(=O)n4cccc(C)c4nc3n(CC3CCCO3)c2=N)cc1 (centres undefined),?,8.28µM*,-0.4,/,/,-8.8
SMILES,Pf growth 48h,Pf growth 96h,CHX counter,AMA1 RON2 block,HCV inh,Shiga toxin inh
CCOC(=O)c1c(C)cc(C)n2c1nc1ccccc12,?,11.7µM*,13.3,6.6%,-18.2%,23.8
COc1cc(/C=N/NC(=O)NC23CC4CC(CC(C4)C2)C3)ccc1OCC(N)=O,9.28µM*,5.86µM*,-1.1,-1.8%,?,-4.8
Cc1ccc(C(=O)O/N=C(\N)Cc2cccs2)cc1[N+](=O)[O-],68.7%,10.4µM*,13.2,-3.8%,16.1%,11.3
CCOC(=O)C1CCN(C(=O)COC(=O)CNC(=O)c2ccc(OC)cc2)CC1,?,13.4%,1.6,-5.0%,5.3%,-5.1
COc1ccc(C(=O)NCCOc2ccccc2Cl)c(OC)c1OC,100.5%,6.6%,53.7*,13.5%,0.4%,99.4*
Clc1cccc(N/N=C/c2ccc(N3CCOCC3)cc2)c1,-22.1%,?,37.7*,0.9%,-27.7%,31.6
C=CCN(c1cccc(C(F)(F)F)c1)S(=O)(=O)c1cccc(C(=O)OCC(=O)NC)c1,?,11.7µM*,-4.3,10.4%,-1.3%,-0.8
COCCNC(=O)/C(C#N)=C/c1cccs1,36.5%,41.9%,13.7*,4.4%,8.5%,31.4
Cc1ccc(NC(=O)c2cc(-c3cc(C)c(C)cc3O)n[nH]2)cc1C,2.08µM*,2.62µM*,15.5*,39.3%,19.2%,9.2
C=CCC[C@@H](CCCCC)OC(=O)/C=C/[C@@H](O)[C@H](O)C[C@@H](O)CC=C,/,/,/,-12.1%,/,/
c1ccc(-c2nc3ccccc3c3nc4ccccc4n23)cc1,12.6%,-14.6%,-7.3,4.0%,-1.5%,-14.6
O=C(N=Nc1ccc(NOC(=O)c2ccccc2Br)cc1)c1ccccc1O,184.9%,169.4%,6.4,/,/,17.5
COc1ccc(NC(=O)COC(=O)CCNC(=O)c2ccco2)cc1Cl,/,/,/,7.0%,-28.0%,/
CC(=O)N1CCN(Cc2cc(=O)oc3cc(C)cc(C)c23)CC1,/,/,/,0.0%,/,/
COc1ccc(CC(=O)NCc2csc(-c3cccs3)n2)cc1OC,-22.4%,?,-1.7,-9.4%,?,12.4
c1ccc(OCCOCCOc2ccccc2)cc1,/,/,/,0.2%,1.12µM*,/
Cc1ccc(S(=O)(=O)N(C)c2ccc(C(=O)NCC(c3ccccc3)N3CCCC3)cc2)cc1 (centres undefined),/,/,/,-8.6%,/,/
O=C(Cc1cccs1)N/N=C\c1ccc(O)cc1,13.9%,112.5%,32.4*,9.6%,-12.6%,50.7*
C[C@H]1C=C(C(=O)NC2CC2)O[C@@H](OCc2ccc(CO)cc2)C1,47.3%,64.9%,12.8*,2.1%,-3.2%,42.9
c1ccc(CN2CCCC3(CCCN(Cc4nc(COc5ccccc5)no4)C3)C2)cc1 (centres undefined),11.7µM*,40.3%,9.0,-2.8%,-1.0%,15.4
CCC(C)NCCOCCOc1ccc(Cl)c(C)c1C (centres undefined),?,13.7%,-3.4,-11.1%[2.32 µM],10µM*,-9.0
COc1ccc(NC(=O)c2sc3nc(C)cc(C)c3c2N)cc1,160.7%,?,34.3*,14.3%,?,43.3*
